Compound activity as filed in PubChem.
The list is not random: actives were taken first. Their share in the collection is about 1.9%.
MsrA inhibitor – inhibits bovine methionine sulfoxide reductase A. AID 651718. inhibition, % at 15.5 µM. hit rate 0.75% among 360,000. purified bovine MsrA, absorbance read-out; in the data active = inhibition above about 4.5%;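 also: 0% = vehicle wells with enzyme and 100% = reference inhibitor wells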
PLC-gamma1 inh – PLC-gamma1 (human) inhibition, primary screen; P19174; purified PLC-gamma1, fluorogenic substrate, fluorescence; inhibition, % at 12.2 µM; hit rate 0.84% among 370,000; in the data active = inhibition above about 9.5%
PLC-beta3 inh – blocks human PLC-beta3 enzyme activity; Q01970; Purified PLC-beta3, fluorogenic substrate, fluorescence; inhibition, % at 12.2 µM; hit rate 0.18% among 370,000; AID 720704;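 also: 0% = median of compound wells on plate and 100% = full blocker control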
bovine MsrA act – bovine methionine sulfoxide reductase A activation; purified bovine MsrA, absorbance read-out; activation, % at 10.6 µM; hit rate 0.3% among 360,000; in the data active = activation above about 7.5%;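 also: 0% = vehicle and 100% = reference activator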
PLCgamma1 ctr – PLC-gamma1 inhibition, counter-screen for PLC-beta3 hits; AID 743258; inhibition, % at 12.3 µM; shares compounds with PLC-gamma1 inh; hit rate 3.1% among 3,300; purified PLC-gamma1, fluorogenic substrate, fluorescence; in the data active = inhibition above about 9.5%
PLCbeta3 conf – human PLC-beta3 inhibition, confirmation; shares compounds with PLC-gamma1 inh; purified PLC-beta3, fluorogenic substrate fluorescence; inhibition, % at 12.3 µM; hit rate 1% among 3,300
* marks the source's active call; other numbers are inactive results; . = no result shown; ! = not confirmed by another sample. Rule as the data show it, unless noted: active = inhibition above about 11%; inactive = the rest.

SMILES | MsrA inhibitor | PLC-gamma1 inh | PLC-beta3 inh | bovine MsrA act | PLCgamma1 ctr | PLCbeta3 conf
Cc1cccc(OCC(=O)N(C)CCc2ccccn2)c1 | 2 | 8 | 11* | -1 | -4 | 1
COc1ccc(CN(C)S(=O)(=O)c2ccc3c(c2)OCCO3)cc1 | 1 | 12* | -2 | -1 | -4 | -5
Cc1nc2c(OCCOc3ccc(F)cc3)cccn2c1N(C)C(=O)CCC1CCCC1 | 2 | 0 | -4 | -3 | . | .
O=C(Nc1ccc(Cl)c([N+](=O)[O-])c1)c1cnccn1 | -1 | 0 | -3 | -8 | . | .
N/C(=N\N=C\c1cccc([N+](=O)[O-])c1)c1nonc1N | 3 | 6 | -1 | -2 | . | .
Cc1nc(SCc2ccccc2C#N)n[nH]1 | -2 | -1 | 0 | -3 | . | .
CSc1ncnc2c1ncn2CCCN1CCN(c2ccccn2)CC1 | -1 | -1 | 1 | -2 | . | .
CN=C1SC(CC(=O)NCCc2ccc(OC)c(OC)c2)C(=O)N1C (stereo unspecified) | 1 | 11*! | 13*! | -4 | 9.5* | 6
COC(=O)/C(=C\C=C\c1ccccc1)NC(=O)c1ccccc1 | 3 | -3 | 2 | -6 | . | .
CC[C@H](C)[C@H]1CNC(=O)C(=O)N1CC1CCN(CC(C)C)CC1 | -1 | 0 | 1 | . | . | .
Cc1csc(SCC(=O)c2cc(C)n(Cc3cccs3)c2C)n1 | 1 | 0 | -4 | -2 | . | .
CCOC(=O)C1(C)CCN1C(=O)c1ccc(C)cc1 (stereo unspecified) | 1 | 9.8* | 16* | 0 | -2 | 2
CCNC(=O)N1CCN(c2ccc(N3CCN(Cc4ccccc4)[C@@H](C)C3)c(C)c2)[C@H](C)C1 | 1 | -2 | -1 | . | . | .
CCCNC(=O)NC(C(=O)OC)C12CC3CC(CC(C3)C1)C2 (stereo unspecified) | 0 | 11* | 6 | -9 | 0 | 0
COC(=O)NC(NC(=S)Nc1ccc([N+](=O)[O-])cc1)C(Cl)(Cl)Cl (stereo unspecified) | 1 | 5 | 12* | -1 | 5 | 7
COc1ccc(NC(=O)CN2CCC(C(N)=O)CC2)cc1 | 0 | 1 | 6 | 3 | . | .
Cc1ccc(C)c(NS(=O)(=O)c2c(C)ccc3nsnc23)c1 | -1 | 4 | 6 | -6 | . | .
O=C(CCS(=O)(=O)c1ccccc1F)Nc1ccc(N2CCN(Cc3ccccc3)CC2)cc1 | 1 | 11* | 4 | -1 | 3 | 6
CCC(=O)Nc1ccc(N2CCN(Cc3ccccc3)CC2)cc1 | -1 | 5 | -2 | -3 | . | .
COc1cc2c(cc1OC)CN(c1ccc([N+](=O)[O-])cc1C#N)CC2 | 1 | -37 | -43 | -3 | . | .
Cc1ccccc1C(=O)NCCCc1ccccc1 | 1 | 11* | 3 | -2 | 0 | -2
O=C(O)CCN(Cc1ccccc1)S(=O)(=O)c1ccc(Cl)cc1F | 1 | 9.6* | 0 | 0 | -3 | -1
O=C1Cn2nnc(-c3ccccc3)c2C2c3cc(Br)ccc3CCN12 (stereo unspecified) | -3 | -3 | 2 | . | . | .
O=Nc1ccccn1 | 0 | -6 | -17 | . | . | .
Nc1ccn([C@@H]2O[C@H](C(=O)N[C@H](Cc3ccccc3)C(=O)N3CCN(CC(=O)N4CCCC4)CC3)[C@@H](O)[C@H]2O)c(=O)n1 | 2 | 1 | -2 | . | . | .
SMILES | MsrA inhibitor | PLC-gamma1 inh | PLC-beta3 inh | bovine MsrA act | PLCgamma1 ctr | PLCbeta3 conf
COCCCN1C(=O)[C@H](CC(=O)NCCC(C)C)[C@]2(C(=O)OC)CCCCC=C12 | . | 1 | 2 | . | . | .
Cc1ccc(NC(=O)CSc2ncn[nH]2)cc1 | -1 | 0 | 4 | -2 | . | .
O=C(O)CC1=C(c2ccc(F)cc2)CCC1=O | 1 | 6 | 14* | -4 | -7 | -3
C/C(=N\NC(=O)c1ccc2c(c1)OCO2)c1cccnc1 | 0 | -2 | -6 | -2 | . | .
CCOC(=O)c1cc(-c2csc(Nc3c(C)cc(C)cc3C)n2)on1 | 1 | 9.8* | 1 | -7 | -8 | -4
Cc1ccc(S(=O)(=O)CCC(=O)N(CCCN2CCOCC2)c2nc3ccccc3s2)cc1 | 2 | 13* | 0 | -3 | -6 | -7
Cc1[nH]c2ccccc2c1C(=O)C(=O)N1CCN(c2ccccc2Cl)CC1 | 1 | -3 | -12 | -4 | . | .
COC(=O)[C@@]12CCCCC=C1N(CCc1ccc(Cl)cc1)C(=O)[C@H]2CC(=O)NCC1CCCCC1 | . | 4 | 2 | . | . | .
Cc1cccc(C)c1OCc1nnc(SCC(=O)O)n1-c1c(C)cccc1C | -1 | -1 | -1 | . | . | .
CC1Cc2ccccc2N1C(=O)CSc1nc(-c2ccco2)cc(C(F)(F)F)n1 (stereo unspecified) | 1 | 13* | 1 | 0 | -2 | 0
CCOC(=O)[C@@]12CCCC3=C1N(CCC3)C(=O)[C@H]2CC(=O)N1CCSCC1 | . | -2 | -5 | . | . | .
CC1CCN(CC(CS(=O)(=O)c2ccc([N+](=O)[O-])cc2)N2CCC(C)CC2)CC1 (stereo unspecified) | 1 | 5 | 11* | -2 | -6 | -4
C=CCCC(=O)N1CCCC(Cc2cccc(Cl)c2)(C(=O)OCC)C1 (stereo unspecified) | 1 | 12* | 2 | 6 | -3 | -7
Cc1cc(C)c2[nH]c(=S)cc(C)c2c1 | 1 | 4 | 2 | -6 | . | .
O=C(Nc1ccc(Br)cc1)C1CCCN(S(=O)(=O)c2cccnc2)C1 (stereo unspecified) | 1 | 5 | 11* | -2 | 1 | 4
COc1cc(NC(=O)C2CCCN(S(=O)(=O)c3ccc(Cl)s3)C2)cc(OC)c1 (stereo unspecified) | . | -2 | 2 | . | . | .
O=C(NCCc1ccccn1)c1cccc(S(=O)(=O)N2CCCCCC2)c1 | 1 | 15* | 14* | 1 | 0 | 1
COC(=O)c1cc2c(c3c4cc(OC)ccc4n(S(=O)(=O)c4ccc(OC)cc4)c13)C(=O)N(Cc1ccc(C(F)(F)F)cc1)C2 | 0 | -6 | -9 | . | . | .
CC(C)OC(=O)N(C)C[C@H]1OCc2cn(nn2)CCCC(=O)N([C@@H](C)CO)C[C@@H]1C | 0 | 3 | 0 | . | . | .
CCc1nnc(NC(=O)CCC(=O)N2CCN(CCOc3ccc(C)cc3)CC2)s1 | 1 | 6 | 14* | -6 | -6 | -4
Cc1cc(N2CCNC[C@@H]2C)ccc1N1C[C@@H](C)O[C@@H](C)C1 | -1 | 1 | 2 | . | . | .
O=C(COC(=O)CC12CC3CC(CC(Br)(C3)C1)C2)NC(=O)NCc1ccco1 | 1 | 11* | 7 | -3 | -7 | -6
Cc1ccc2c(c1)NC(=O)C(CC(=O)NCCCN1CCN(c3cc(Cl)ccc3C)CC1)O2 (stereo unspecified) | 1 | 9.5* | 6 | -13 | -17 | -11
COc1ccc2c(c1)OC(O)(C(F)F)CC2=O (stereo unspecified) | 0 | 12* | 2 | -7 | -9 | -3
O=S1(=O)N[C@H](Cc2ccccc2)COc2cccc(NCCO)c21 | 0 | 0 | 3 | . | . | .
